In the library only some 7.4% were active in any assay of this set; here they are far more common.
Rab9 promoter act: activates the Rab9 promoter; Potency, µM (series often up to 9.22 µM), inactives show at the top dose activation, negative = inhibition, actives largely listed as activators; AID 485297; Huh7 Rab9 promoter-luciferase reporter, luminescence, 24 h; 2.8% of 320,000 active; also: % of control where 0% means no effect; nearly all actives have a fitted effect of over 60% in size
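Steps: seed 1500 Huh7 Rab9-luc cells per well, rest 2 h at 37 °C; add compound in DMSO; incubate 24 h; add luciferase reagent, 10 min ambient; read luminescence.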
ELG1 genotox: inducers of genotoxicity in HEK293T ELG1-luciferase cells; HEK293T ELG1-luciferase reporter, luminescence, 16 h; Potency, µM (titrated, usually from 46 µM), for inactives: at the top dose activity change, positive = activation, most hits filed as activators; 1.3% of 330,000 active; AID 504466; also: % of control where 0% means no effect; nearly all actives have a fitted effect of over 60% in size
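Quantitative HTS format in 1536-well plates. HEK293T ELG1-luciferase reporter cells receive test compound and are incubated 16 hr at 37 °C, 5% CO2; ONE-Glo added, 30 min room temperature, then luminescence read.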
FLuc modulator: inhibits or activates purified firefly luciferase, miR-21 counter-screen | AID 588342 | P08659 | 6.9% of 360,000 active | Potency, µM (doses to about 57.5 µM), without a hit: at the highest dose activity change, negative = inhibition, most hits filed as inhibitors | purified FLuc, Km substrates, luminescence inhibition;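 also: plate controls were vehicle for no effect and reference inhibitor for full effect; nearly all actives have a fitted effect of over 55% in size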
Target sequence (P08659 whole entry, looked up): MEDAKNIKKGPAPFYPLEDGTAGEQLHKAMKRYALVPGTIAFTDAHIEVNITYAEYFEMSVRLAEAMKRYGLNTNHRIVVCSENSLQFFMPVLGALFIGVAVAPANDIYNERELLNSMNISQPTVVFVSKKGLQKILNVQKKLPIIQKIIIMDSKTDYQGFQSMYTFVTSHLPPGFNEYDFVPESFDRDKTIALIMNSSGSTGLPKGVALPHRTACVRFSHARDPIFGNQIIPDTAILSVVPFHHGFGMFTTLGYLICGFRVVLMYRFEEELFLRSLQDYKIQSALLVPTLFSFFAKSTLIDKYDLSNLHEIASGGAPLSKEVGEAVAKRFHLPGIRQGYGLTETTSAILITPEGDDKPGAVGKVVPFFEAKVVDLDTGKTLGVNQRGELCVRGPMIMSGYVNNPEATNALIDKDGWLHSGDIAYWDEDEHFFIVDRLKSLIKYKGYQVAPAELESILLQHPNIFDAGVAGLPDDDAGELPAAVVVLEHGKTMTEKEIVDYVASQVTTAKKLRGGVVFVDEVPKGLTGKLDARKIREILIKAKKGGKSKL
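Purified P. pyralis luciferase (10nM final) with 10uM D-luciferin and 10uM ATP (Km levels) in 50mM Tris acetate pH 7.5, 10mM Mg acetate, 0.01% Tween-20, 0.05% BSA; qHTS 6-point titration, ~60 µM downward; luminescence read.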
SMN2 splice enh: increases expression of the SMN2 splice variant. AID 1458. Potency, µM (highest dose often 46.1 µM), for the others: at the highest dose activity change, positive = activation, usual class: activators. 2.8% of 210,000 active. HEK293 SMN2-luciferase splicing reporter, luminescence, 30-36 h; also: % of control where 0% means no effect; nearly all actives have a fitted effect of over 55% in size
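HEK293 cells carry an SMN2 minigene-luciferase reporter in which exon 7 inclusion puts luciferase in frame. Cells were seeded at 2000 cells/well, attached for 10-12 hours, then exposed to compounds for 30-36 hours at 37C before ONE-Glo luminescence.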
NPC1 prom act: activators of NPC1 promoter. Huh7 NPC1 promoter luciferase reporter, 24 h. Potency, µM (titrated, usually from 9.22 µM), without a hit: at the highest dose activation, most hits filed as activators. 2.4% of 320,000 active; also: % of control where 0% means no effect; nearly all actives have a fitted effect of over 60% in size
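Luciferase expression driven by the NPC1 promoter was measured in stably transfected Huh7 cells after a 24 h compound incubation, using a luciferase reagent and a luminescence read.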
Luc counter: Kinase-Glo luciferase inhibition (counter-screen) | 0.28% of 200,000 active | Kinase-Glo luciferase, ATP luminescence, 8 min | AID 1379 | Potency, µM (doses to about 38.3 µM), for inactives: at the highest dose activity change, negative = inhibition, actives largely listed as inhibitors | Q27757; also: % is scaled to controls: 0 for no effect and ±100 for the full control effect; nearly all actives have a fitted effect of over 60% in size
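Compound is pinned into ATP-containing buffer (10 uM ATP, imidazole pH 7.2, 7 mM MgCl2). Kinase-Glo luciferase reagent is then added. Light output is recorded following an 8-min room-temperature incubation.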
An asterisk follows results filed as active; ? = inconclusive; . = not tested or not shown; [ ] = dose if it differs, or a comment. Calls follow the shape of the dose curve; as a rule, active = well fitted curve in the direction sought with a large enough effect; inconclusive = small, poorly fitted or top-dose-only effect, or another doubt; inactive = no such curve, though single readings can be large; an effect the other way counts as inactive or inconclusive. Potency is read from the fitted curve at half-maximal effect.

SMILES | Rab9 promoter act | ELG1 genotox | FLuc modulator | SMN2 splice enh | NPC1 prom act | Luc counter
COc1ccc(-c2nnc(SC)o2)c(OC)c1 | 23% | ? | ? | 27% | 13% | 2%
O=C(NCCc1ccccc1)c1ccccc1NC(=O)C1CCCCC1C(=O)O (configuration not stated) | 2µM* | ? | ? | 11µM* | ? | 1%
CCn1c(C)cc(/C=C2/SC(=O)N(CC(=O)N3CCCC3)C2=O)c1C | 11% | -9% | 21µM* | . | 8% | .
CC(C)[C@H](NC(=O)c1ccccc1F)C(=O)Nc1ccc2c(c1)OCO2 | 1% | 12% | -1% | . | -1% | .
CCCC[C@@H]1C=C(C(=O)O)[C@H](c2ccc(Cl)cc2)N1S(=O)(=O)c1ccc(C)cc1 | . | 0% | . | . | . | .
COc1cccc(C2=CC(c3ccccc3F)n3ncc(C(=O)Nc4ccc(F)cc4)c3N2)c1 (configuration not stated) | . | . | -6% | . | . | .
C#CCn1cc(/C=N/NC(=O)c2cc3ccccc3o2)c2ccccc21 | -2% | 0% | 12µM* | 7% | 9% | 2%
O=C(O)c1sccc1OCc1ccccc1 | 0% | -3% | 5% | -14% | -8% | -1%
Cc1csc(NC(=O)c2cc3c(s2)CCCCC3)n1 | 0.5µM* | 0.21µM* | 0.13µM* | 1µM* | 0.35µM* | ?
CN(C)C(=O)COc1ccc(Oc2ccccc2)cc1 | 23% | 19% | -27% | 6% | 12% | 0%
CC(=O)Nc1ccc(N=C(C2=C(O)c3ccccc3C2=O)c2ccccc2)cc1 | ? | -13% | ? | 30% | 25% | -2%
Cc1ccc(CSCC(=O)N2CCN(c3cc(Cl)ccc3C)CC2)cc1 | . | . | -4% | . | . | .
Cc1cccc2cc(CN(CCCO)C(=O)Nc3cccc(Cl)c3)c(=O)[nH]c12 | -9% | -6% | 21µM* | -16% | -3% | -5%
COc1ccc(/C=C/C(=O)c2cccs2)c(OC)c1 | . | . | . | . | . | -20%
COc1ccc(-c2nnc(Nc3ccc(CC(N)=O)cc3)c3ccccc23)cc1 | -1% | 2% | -13% | -8% | 0% | -3%
C=C1CC[C@H](O)C/C1=C/C=C1\CCC[C@]2(C)C([C@H](C)CC[C@@H](O)C(C)(C)O)CC[C@@H]12 (some centres not stated) | . | . | . | -4% | . | .
Cc1ccc(C(=O)N/N=C/c2ccc3c(c2)OCO3)o1 | 2.8µM* | ? | 6µM* | 13µM* | 3.2µM* | ?
COc1ccc(Cl)cc1C(=O)Nc1nc2ccccc2[nH]1 | ? | ? | 0.085µM* | . | ? | .
CC(C)CN(CC(C)C)C(=O)COn1nnc2ccc(S(=O)(=O)N3CCOCC3)cc21 | -3% | -3% | 2% | . | -7% | .
Cc1cc(C)n2nc(SCC(=O)Nc3ccccc3C)nc2n1 | -4% | -7% | 2% | . | 0% | .
Cc1ccc(NC(=O)c2sc(N)nc2C)cc1 | 2.2µM* | 21µM* | 21µM* | . | 2.5µM* | .
CN(C)CCCNc1cc(N2CCN(C3CCCCC3)CC2)c2noc3c2c1C(=O)c1ccccc1-3 | . | . | -3% | -22% | . | .
CCOc1ccc(N=Nc2c(=O)[nH]n3c(C)cc(C)nc23)cc1 | 5% | 3% | -19% | -6% | 4% | -25%
CC(C)c1ccc(NC2CCCN(C(=O)CN3CCCC3=O)C2)cc1 (configuration not stated) | 0% | -1%[9.26 µM] | -1% | . | -6% | .
Cn1c(CSc2nc3ccccc3s2)nnc1SCC(=O)NCCCN1CCOCC1 | 1% | 0% | 0% | 15% | 0% | 2%
SMILES | Rab9 promoter act | ELG1 genotox | FLuc modulator | SMN2 splice enh | NPC1 prom act | Luc counter
O=C(Nc1ccc(F)cc1)c1cc2ccccc2o1 | 3.2µM* | 21% | 6.7µM* | . | 3.5µM* | .
O=c1[nH]nc(SCc2cc(Cl)ccc2Cl)c(=O)[nH]1 | 0% | 1% | -1% | . | -7% | .
CN(C)C(=O)c1cn(-c2ccccc2)nc1-c1cc2ccccc2oc1=O | 0% | -4% | -5% | 21% | 0% | 1%
Cc1ccc(/C=C/C(=O)Nc2ccc(S(N)(=O)=O)cc2)o1 | -2% | -1% | ? | -5% | -1% | -3%
Cc1nn(-c2ccccc2)c(Cl)c1/C=N/NC(=O)c1ccccc1F | 2.2µM* | ? | 8.5µM* | . | ? | .
Fc1ccc(CSc2nnc(-c3cccs3)o2)cc1 | ? | ? | ? | ? | -2% | 4%
O=C(CC1C(=O)NCCN1CC1CCCCC1)NCc1ccc(F)cc1F (configuration not stated) | 2.8µM* | ? | ? | . | 2.8µM* | -4%
O=C(Nc1nc2c(s1)CCCC2)c1cccs1 | 0.71µM* | ? | 1.1µM* | 3.2µM* | 2.8µM* | ?
Cc1cc2c(cc1S(=O)(=O)N(C)Cc1ccccc1)OCC(=O)N2 | -2% | 1% | 9% | . | -1% | .
Cc1cccc(-n2ncc3c(N4CCCCCC4)ncnc32)c1 | . | . | 0.6µM* | . | . | .
FC(F)(F)c1ccc(-c2noc(-c3ccccc3Br)n2)cc1 | . | . | 11µM* | . | . | .
CC[C@H]1CN(C)[C@H]2Cc3c([nH]c4ccccc34)C(=O)C[C@H]1[C@H]2C(=O)OC | . | . | . | 5%[9.22 µM] | . | -4%[7.66 µM]
O=C(Nc1ccccc1F)Nc1cccc2ccc(O)cc12 | ? | 0% | 17µM* | . | 19% | .
COC(=O)C1=C(C)NC(=O)/C1=C\c1cc(C)n(-c2ccc(F)cc2)c1C | 19% | 3% | 19µM* | 3% | 0% | 0%
CC(C)(C)c1ccc(/C=C/C(=O)N2CCN(c3ncccn3)CC2)cc1 | -3% | -3% | 24µM* | -4% | -3% | -1%
O=C(O)c1ccc(NC(=O)c2cn(-c3ccccc3)nc2-c2ccc(F)cc2)cc1 | ? | 5% | 2.7µM* | . | 22% | .
N/C(=N\OC(=O)c1ccc(Br)o1)c1ccccn1 | 2.2µM* | ? | 2.7µM* | 13µM* | 0.56µM* | ?
Cc1ccc(C)c(N2CCN(S(=O)(=O)c3ccc(F)c(C(=O)Nc4ccc(Cl)cc4Cl)c3)CC2)c1 | . | . | -1% | . | . | .
Cc1[nH]c2ccccc2c1/C=N/NC(=O)c1cc(C(C)(C)C)[nH]n1 | 0% | -5% | 12µM* | . | 14% | .
O=C(CSc1nnc(-c2cccs2)o1)OC1CCCCC1 | 4% | 2% | 24µM* | -3% | -4% | 13%
Cc1ccc(NC(=O)c2ccco2)c(NC(=O)c2ccccc2)c1 | 5% | -1% | 0% | . | -2% | .
Cc1ccc(-c2nc3cc(C(C)C)ccc3o2)cc1NC(=O)c1cccs1 | . | . | 1.9µM* | -6% | . | .
Cc1cccc(C)c1NC(=O)c1cnccn1 | -1% | 0% | 2% | . | -4% | .

From PubChem BioAssay
